The campaign covered roughly 48,000 compounds. About 13,000 (27%) showed an effect of 50% or more. This is one part of the list.
System: Wolbachia pipientis
Assay: Anti-Wolbachia Cell-Based Screen
Assay type: functional
Parameters: scale not given: in the data most compounds retested in dose-response had high values
Details: 5 µM

Row | SMILES | Percent Effect
1 | Cc1nn(C)cc1-c1ccnc(N(C)Cc2ccon2)n1 | 9.555%
2 | CCCS(=O)(=O)CC(=O)Nc1ccsc1 | -10.7%
3 | CCC(NS(=O)(=O)N1CCOCC1)c1ccccc1OC (configuration not stated) | -7.282%
4 | O=C1CC2(CCN(c3nncs3)C2)CN1c1ccc2c(c1)OCCO2 (configuration not stated) | 105.6%
5 | Cn1c(=O)c2cc(C(=O)NCCOc3ccccc3)ccc2n(C)c1=O | 103.9%
6 | COCCN1CCC(NCc2c(C(C)C)nn(C)c2N(C)C)CC1 | -4.673%
7 | Cc1nc2c(c(NC(C)C)n1)CCN(C(=O)c1cc[nH]n1)CC2.O=C(O)C(F)(F)F | -4.947%
8 | O=C1NC2(Cc3ccccc31)CN(CC1CCOCC1)C2 | 125.6%
9 | COc1ccc(S(=O)(=O)NCC(O)c2sccc2C)cc1C (configuration not stated) | 4.303%
10 | Cc1cccc(CN2CCCC3(CCN(C4CCSCC4)C3)C2=O)c1 (configuration not stated) | -3.098%
11 | CCC(c1ccccc1)N1CCN(C(=O)c2cc(C(N)=O)c[nH]2)CC1 (configuration not stated) | -8.4%
12 | COc1cccc(CSCC(=O)NCc2cccnc2)c1 | 3.69%
13 | COCC1COCCC12CCN(Cc1cccs1)CC2.O=C(O)C(F)(F)F (configuration not stated) | 99.73%
14 | NS(=O)(=O)CCNC(=O)c1ccc(OCc2ccccc2)nc1 | 5.557%
15 | CC(Cn1cccn1)NC(=O)Nc1ccccn1 (configuration not stated) | 102.9%
16 | N#Cc1ncn(CCC(=O)Nc2ccc(F)c(F)c2)n1 | 100.3%
17 | COCC1CC2(CCN(Cc3cnn(C)c3)CC2)CN1C(C)C.O=C(O)C(F)(F)F.O=C(O)C(F)(F)F (configuration not stated) | -6.847%
18 | CCN(C)C[C@@H]1CN(Cc2cccc(Cl)c2)C[C@@H]1CO | -21.33%
19 | Cc1ccc(N2CCCC(NC(=O)CCc3ccccn3)C2=O)cc1 (configuration not stated) | -0.6334%
20 | O=C(C[C@@H]1COC[C@H]2CN(Cc3ccncc3)C[C@@H]12)N1CCOCC1.O=C(O)C(F)(F)F.O=C(O)C(F)(F)F | 3.799%
21 | CNC(=O)c1ccc(CN2CCC(N(C)Cc3noc(C)n3)C2)cc1 (configuration not stated) | 12.29%
22 | Cc1nsc(NC(=O)NC2(CN3CCOCC3)CCCC2)n1 | -3.665%
23 | CN(Cc1ccsc1)C(=O)c1nc(N2CCCCC2)ncc1Cl | 3.668%

Row | SMILES | Percent Effect
24 | COc1ccccc1C(C)N1CCN(S(C)(=O)=O)CC1 (configuration not stated) | -21.28%
25 | CCN1CCC(NC(=O)CN2CCc3c(ncn3C)C2)CC1 | -0.1158%
26 | NC(=O)c1ccccc1Oc1cnc(C2CCCN2)cn1 (configuration not stated) | 134.2%
27 | Cc1cccc(-c2noc(C)c2C(=O)NC2CCCOC2)c1.O=C(O)CC(O)(CC(=O)O)C(=O)O (configuration not stated) | 154%
28 | CC(=O)N1[C@H](Cn2cncn2)C[C@@H]2CN(c3ncccn3)CC[C@@H]21 | -1.924%
29 | N#Cc1nccnc1NC1CCN(c2c(F)cccc2F)C1 (configuration not stated) | 7.205%
30 | Cc1ccc(F)c2c1CCCN2C(=O)c1cn(CC(=O)N(C)C)nn1 | 122.6%
31 | COc1c(CNC(c2ccc(F)cc2)C(C)(C)C)c(C)nn1C (configuration not stated) | 23.53%
32 | CC(C)c1nccn1CCCNC(=O)c1ccc(-c2cncnc2)nc1 | -0.1776%
33 | CCC(C)CS(=O)(=O)NCCc1csc(N2CCCC2)n1 (configuration not stated) | -21.99%
34 | CCOC(=O)N1C[C@H]2CC[C@@H]1CN(Cc1ccccc1)C2 | -18.44%
35 | COc1ccccc1C(=O)N1CCCC1c1ncc2c(n1)CCNC2.Cl (configuration not stated) | 126.5%
36 | CC(C(=O)N(C)Cc1ccc(Br)o1)n1cccn1 (configuration not stated) | 0.6222%
37 | Cn1cc(C(=O)N2CCCC(c3ccncc3)C2)cn1 (configuration not stated) | 78.37%
38 | Cc1ccc(CCNC(=O)N2CCCC(Cc3nccn3C)C2)cn1 (configuration not stated) | -1.285%
39 | O=C(c1cc2cccc(F)c2[nH]1)N1C[C@@H](O)[C@H](N2CCCC2)C1 | 132.3%
40 | Cc1ccoc1C(=O)N1C[C@@H]2COC[C@]2(COCc2cccnc2)C1.O=C(O)C(F)(F)F | -8.448%
41 | Cc1noc(C)c1NC(=O)N1CCC(NC(=O)OC(C)(C)C)CC1 | -9.132%
42 | CN(CCN1CCCCCC1)C(=O)c1c(O)cccc1O | -5.64%
43 | Cc1noc(C)c1CCCNC(=O)C1CCCN(C(=O)C2CC2)C1 (configuration not stated) | -0.7156%
44 | CCN(C)c1ccc(C(=O)NCCCc2ccccn2)cn1 | 1.401%
45 | CCS(=O)(=O)c1ccc(N2CCC(NC(=O)C(C)SC)CC2)cc1 (configuration not stated) | 6.219%
46 | Cc1ncc(C(=O)N2CC[C@@]3(O)CCN(C4CCCCC4)C[C@H]3C2)cn1 | 8.568%

Row | SMILES | Percent Effect
47 | O=C(NCCCN1CCOCC1)c1cc(-c2ccccc2)[nH]n1 | 93.89%
48 | O=C(NC1CCc2[nH]c(=O)ccc2C1)C1CCOCC1 (configuration not stated) | -2.009%
49 | N[C@H]1CN(CCCOc2ccccc2)C[C@@H]1C1CC1 | -13.64%
50 | CNC(=O)c1cccnc1NCCOc1ccc(CC#N)cc1 | 4.731%
51 | O=C(c1cc(=O)n(-c2ccccc2)[nH]1)N1CCCC(c2ccn[nH]2)C1 (configuration not stated) | 77.64%
52 | CCN1CC2(CCN(CC3COCCO3)CC2)OC1=O (configuration not stated) | -23.81%
53 | CC(=O)N1Cc2ccccc2CC2(CCCCN2C)C1 (configuration not stated) | 130.2%
54 | Cc1nc2[nH]cnc(NCCCN3CCOCC3)c-2n1 | 111.6%
55 | Cc1nc(-c2ccc(S(=O)(=O)N3CCC=C(F)C3)cc2)co1 | 3.194%
56 | COc1ccc(NC(=O)N2CCOCC(CN(C)C)C2)c(C)c1 (configuration not stated) | -4.922%
57 | Cc1cc(CS(=O)(=O)N(C)C(C)c2ccc(Cl)cc2)on1 (configuration not stated) | 1.246%
58 | COCc1cc(CNC(=O)c2c(C)c(C)cc(C)c2C)n[nH]1 | -1.645%
59 | CN(C)CC(=O)N1CCC2(CC1)COc1ccccc1S(=O)(=O)N(C)C2 | 75.94%
60 | Cn1cc(S(=O)(=O)NC(=O)C2(c3ccccc3)CCC2)cn1 | -6.386%
61 | Cc1cnn(-c2cccc(N3CCCC3)n2)c1 | 2.122%
62 | O=C(Cc1ccccc1O)NC1CCCN(c2ccccc2F)C1=O (configuration not stated) | 90.3%
63 | CCC[C@@H]1CN(C(=O)c2c(F)ccc(C)c2Cl)C[C@H]1C(=O)O | 10.65%
64 | Cc1nnc2n1CCN(CCS(=O)(=O)c1ccccc1)C2 | 0.264%
65 | COCCCNc1cc(C(=O)N2CCOCC2)ccc1C | 15.11%
66 | O=S1(=O)CCC(n2cc(CNCC3(c4ccccc4)CC3)cn2)C1 (configuration not stated) | 4.552%
67 | CC(=O)N1CCCN(c2nccc(-c3c(C)nn(C)c3C)n2)CC1 | 41.92%
